Source: PubChem BioAssay
A selection: hits, their analogues and other compounds. The true share with any hit is near 4.3%.
Bead autofluor: compound fluorescence in toxin protease inhibitor counterscreen; 360,000 tested, 3.1% active; fluorescence intensity (concentration not given with the values); compound autofluorescence counterscreen, microsphere flow cytometry; active compounds read high; AID 624483; in the data active means fluorescence intensity above about 16000; inconclusive means no clear call, values can overlap the other calls
MazF activator: activators of E. coli MazEF toxin-antitoxin RNase, primary screen, biochemical, fluorescence, uHTS | Endoribonuclease toxin MazF (Escherichia coli (strain K12)), P0AE70 | FAM/BHQ RNA-DNA oligo cleavage fluorescence, 5 h | activation, % at 20 µM | 350,000 tested, 0.32% active | AID 504720, 2011; in the data active means activation above about 50%
Target sequence (P0AE70 whole entry, looked up): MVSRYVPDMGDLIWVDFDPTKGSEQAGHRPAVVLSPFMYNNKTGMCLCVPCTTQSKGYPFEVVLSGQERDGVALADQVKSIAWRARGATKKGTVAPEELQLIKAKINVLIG
PfHsp40 rescue: rescue of yeast from PfHsp40 toxicity, primary screen, S. cerevisiae, ATP luminescence | S. cerevisiae expressing PfHsp40, growth rescue | growth rescue, % at 12.5 µM | 340,000 tested, 0.68% active; in the data active means growth rescue above about 28%, passing the limit was not always enough; inconclusive means no clear call, values can overlap the other calls;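 further: yeast W303a lacking pdr1 and pdr3 grown in galactose medium; growth measured after three days at 30 °C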
BoNT-A LC inh2: BoNT/A light chain protease inhibitors, primary screen, biochemical, flow cytometry, MLPCN library. Botulinum neurotoxin type A light chain protease (Clostridium botulinum A str. ATCC 3502). multiplex microsphere protease substrate cleavage. inhibition, % at 10 µM. 360,000 tested, 0.17% active; further: plate controls were buffer without enzyme for full effect and enzyme alone for no effect
BoNT F protease: BoNT/F light chain protease inhibitors, primary screen, biochemical, flow cytometry, MLPCN library. 360,000 tested, 0.22% active. Multiplex microsphere protease cleavage assay. inhibition, % at 10 µM. AID 588497, 2011. Botulinum neurotoxin type F light chain protease (Clostridium botulinum); in the data active means inhibition above about 35%, passing the limit was not always enough; inconclusive means no clear call, values can overlap the other calls; further: plate controls were buffer without enzyme for full effect and enzyme alone for no effect
Anthrax LF inh2: Bacillus anthracis LF protease inhibitors, primary screen, biochemical, multiplex microsphere, MLPCN library | Lethal factor (Bacillus anthracis), P15917 | multiplex microsphere protease cleavage assay | inhibition, % at 10 µM | 360,000 tested, 0.12% active; further: plate controls were buffer without enzyme for full effect and enzyme alone for no effect
* hit, by the source's call; ? = inconclusive; . = not tested or not shown; + = active, no number; ! = not active in a repeat. Unless noted, no stated cut-off is given here; in the data, active means inhibition above about 30%; inconclusive means no clear call, values can overlap the other calls; inactive means below that.

SMILES	Bead autofluor	MazF activator	PfHsp40 rescue	BoNT-A LC inh2	BoNT F protease	Anthrax LF inh2
C=CCN1CC(c2nc3ccccc3n2CCOc2ccccc2)CC1=O (stereo unspecified)	22558*	-5	2	-2	-4	0
O=C(O)C(=Cc1ccccc1[N+](=O)[O-])c1ccc2c(c1)OCO2	3900	12	.	0	-4	0
COc1ccc(-c2cc(C(=O)N3CCN(c4ccccc4F)CC3)c3ccccc3n2)c(OC)c1	5128	-9	376*	2	6	0
C=CCN1C(=O)C(C)(C)Nc2ccccc21	20000*	-2	0	?	1	3
CCOC(=O)C1=C(O)/C(=C/c2cn(CC(=O)NCC3CCCO3)c3ccccc23)SC1=Nc1ccc(C)cc1 (stereo unspecified)	2940	+	2	3	23	4
CN1CCN(c2ccc(CNS(=O)(=O)Cc3cccc(C(F)(F)F)c3)cc2)CC1	3663	3	.	-2	?	-1
CC(=O)N1CC=C2C(C#N)=C(N)C(C#N)(C#N)[C@H](c3ccoc3)[C@H]2C1	23512*	12	0	1	-1	0
O=c1[nH]c(=O)n(Cc2ccco2)c(O)c1C=NCc1ccc2c(c1)OCO2	22050*	-8	-2	3	4	-1
N#Cc1ccc(OS(=O)(=O)c2ccc(-c3ccon3)s2)cc1	4827	0	0	-4	-5	-8
CCCCCCn1cc(CN2CC(N(C)CC)CS2(=O)=O)nn1 (stereo unspecified)	6036	.	.	1	-6	-2
CN(C(=O)c1cccc(NC(=O)Cc2cccc(NC(=O)C3CCCN(C(=O)c4ccccc4)C3)c2)c1)C1CC1 (stereo unspecified)	3632	-1	0	0	-7	2
c1ccc(CSC2=NNC(c3ccccn3)S2)cc1 (stereo unspecified)	3637	6	93*	6	?	-3
COc1ccccc1-c1cc(C(=O)Nc2ccc(F)cc2F)no1	20081*	-6	0	5	5	-6
COc1ccc(S(=O)(=O)N2CC(C)OC(C)C2)cc1C(=O)N1CCCCC1 (stereo unspecified)	?	0	1	-4	-7	-2
CC(C)n1cnc2cc(NCc3ccccn3)ccc21	20604*	-10	0	-2	-7	-4
CC(=O)c1ccc(OC(=O)C(CCS(C)(=O)=O)N2C(=O)c3ccccc3C2=O)cc1 (stereo unspecified)	21318*	-2	-1	-2	-1	0
CCC(=O)Nc1ccc2c(c1)ncn2-c1ccccc1	21985*	5	1	-8	-10	0
N=c1c2c(-c3ccccc3)c(-c3ccccc3)n(Cc3ccco3)c2ncn1CCCn1ccnc1	2565	22	235*	0	-2	0
CC(C)c1ccc(CN(C(=O)c2cc3ccccc3oc2=O)C2CCS(=O)(=O)C2)cc1 (stereo unspecified)	21498*	-1	1	?	5	-12
COc1cccc(NC(=O)CSc2nc3c(c(-c4ccco4)c2C#N)CCCC3)c1	23093*	-37	-2	?	1	-6
COc1cc([N+](=O)[O-])cc(/C=N/NC(=O)c2cc(C)nc3ccccc23)c1O	.	2	32*	.	.	.
COc1ccc(C(=O)CC(Nc2ccc([N+](=O)[O-])cc2)c2ccc(OC)cc2)cc1 (stereo unspecified)	24070*	6	1	-2	-4	-2
COc1cc(S(=O)(=O)NC2CCCCC2C)ccc1F (stereo unspecified)	5831	0	98*	0	-9	-2
c1nc2sc3c(c2c2nnnn12)CCC3	23437*	3	0	0	0	-2
CCOC(=O)Cn1c(=O)oc2cc(S(=O)(=O)Nc3cc(Cl)ccc3OC)ccc21	5601	-2	-1	0	-3	2
SMILES	Bead autofluor	MazF activator	PfHsp40 rescue	BoNT-A LC inh2	BoNT F protease	Anthrax LF inh2
O=C1c2ccc(Oc3ccc4c(c3)C(=O)N(CCCCO)C4=O)cc2C(=O)N1CCCCO	4251	7	0	-1	-6	-5
Cc1ccccc1-c1nc(CS(=O)CC(=O)NCCN2CCN(Cc3ccccc3)CC2)c(C)o1 (stereo unspecified)	21943*	2	-1	?	0	-4
OCCCn1c(-c2ccccc2)nc(=S)c2c1CCCC2	21784*	3	0	?	2	1
Cc1cc(C)c2c(n1)sc1c(N3CCN(CCO)CC3)ncnc12	17147*	3	4	-4	-4	-7
COc1cccc(NC(=O)CN(C)C(=O)c2c(-c3ccccc3)noc2C)c1	5004	1	1	-1	-4	-1
CC1(C)Oc2ccc(C(=O)NC3CCCC3)cc2N(CC(=O)NC2CCCCC2)C1=O	17996*	8	1	-4	-9	-4
CCCCn1nnnc1NCc1cc(OC)c(OC)cc1OC	16650*	7	0	0	0	0
Cc1ccc(NC(=O)COC(=O)C2COc3ccccc3O2)cc1 (stereo unspecified)	3616	9	0	0	3	0
C#CCOCCOCCOCCNc1nc(N2CCN(C(=O)CCCCCCCCCCNC(=O)Cn3cc(CCCCCN)nn3)CC2)nc(N2CCN(C(=O)CCCCCCCCCCNC(=O)Cn3cc(C[C@@H](C)O)nn3)CC2)n1	2723	-37	38*	0	-6	-2
Cn1cc(C(=O)N2CCC3(CC2)OCCO3)c2c3ccccc3n(C)c2c1=O	23087*	-3	0	-1	-1	-4
CCCc1cc(C(=O)NNC(=S)NCc2ccccc2)cs1	22370*	-4	8	2	0	-6
Cc1ccc2c(c1)CCCN2C(=O)c1cc(C)c(C)s1	4486	2	6	-1	4	-4
CCCCNC(=O)C1(C)CCN1C(=O)c1sccc1C (stereo unspecified)	2987	.	.	0	-4	-8
CCC(CC)=N/N=C/c1c(O)n(CC)c2cc(C3=NNC(=O)CC3)ccc12	4857	4	-1	0	-13	-3
CC(=O)c1c(C(C)=O)c(C)n(NC(=O)c2cccnc2)c1C	8128	3	-2	-1	-3	0
COc1ccc(OC)c(NC(=O)C2CCN(c3cc(-c4ccccc4)nc4ncnn34)CC2)c1	22638*	3	0	3	1	3
N#Cc1c(=O)c2nc(NCCCO)ncc2n2c(=O)c3ccccc3[nH]c12	1991	7	83*	1	3	-1
Cc1sc(NC(=O)C2CCCCC2C(=O)O)c(C(N)=O)c1-c1ccccc1 (stereo unspecified)	6167	1	-2	0	5	-8
CC(C)[C@H](NC(=O)C1CCN(C(=O)[C@@H]2CCCN2)CC1)C(=O)NCc1ccc(F)cc1	4960	3	2	0	0	-4
CC1CCC(NC(=O)c2nn(C)c(=O)c3ccccc23)CC1 (stereo unspecified)	3083	2	.	-1	-8	-3
CC(C)c1nc2c(c(=O)c3ccccc3n2C)c(=O)n1CCc1ccccc1	.	10	.	.	.	.
C=C(C)CSc1nc2ncccc2[nH]1	2814	5	-1	0	1	1
CCOC(=O)C1C(c2ccc([N+](=O)[O-])cc2)C2C(=O)NN=C2CC1(C)O (stereo unspecified)	5632	9	.	0	-6	10
CCOC(=O)N1CCN(c2cc(C)c(C(C)=O)cc2F)CC1	10101	-4	-1	2	1	0
NS(=O)(=O)c1ccc(NC(=O)CSC2CCCCC2)cc1	9047	8	0	-1	-4	-2
